# LMNA splice mod: modulators of lamin A splicing; HeLa LMNA splicing GFP/RFP minigene ratio, 48 h; Potency, µM (titrated, usually from 46.1 µM), inactives show at the top dose ratio change, negative = inhibition, hits mostly inhibitors; 200,000 tested, 0.01% active; active means well fitted inhibition curve with a large enough effect in the signal ratio, with a control signal flat, not every such curve was filed as active; inconclusive means small, poorly fitted or top-dose-only effect, or effect the other way, or a change in a side signal; the % refers to the signal ratio
#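 S3 HeLa stable clones carrying a lamin A-EGFP splicing minigene plus DsRed2 were seeded at 600 cells/well in Opti-MEM with 2% FBS, pin-dosed and incubated 48 h at 37°C. Acumen cytometry (488 nm) gave the GFP/RFP total-intensity ratio.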
# KinaseGlo FLuc: blocks Kinase-Glo luciferase, a counter-screen artifact | Kinase-Glo luciferase, ATP luminescence, 8 min | 200,000 tested, 0.28% active | Q27757 | AID 1379 | Potency, µM (doses to about 38.3 µM), for inactives: at the top dose activity change, negative = inhibition, hits mostly inhibitors; active means well fitted curve in the direction sought with a large enough effect; inconclusive means small, poorly fitted or top-dose-only effect, or another doubt; inactive means no such curve, though single readings can be large; an effect the other way counts as inactive or inconclusive; further: nearly all actives have a fitted effect of over 60% in size
#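 Compounds were added to a substrate mix at pH 7.2 (50 mM imidazole, 10 uM ATP, within the enzyme's linear range), followed by Kinase-Glo detection reagent; luminescence was measured after 8 minutes at ambient temperature.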
# ALDH1A1 block: ALDH1A1 (human) enzyme inhibition. P00352. Purified ALDH1A1, NADH fluorescence, propionaldehyde substrate. Potency, µM (highest dose often 75.3 µM), for inactives: at the top dose activity, negative = inhibition, actives largely listed as inhibitors. 220,000 tested, 7.3% active. AID 1030;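 further: plate controls were no enzyme wells and a reference inhibitor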
# Target sequence (P00352 whole entry, looked up): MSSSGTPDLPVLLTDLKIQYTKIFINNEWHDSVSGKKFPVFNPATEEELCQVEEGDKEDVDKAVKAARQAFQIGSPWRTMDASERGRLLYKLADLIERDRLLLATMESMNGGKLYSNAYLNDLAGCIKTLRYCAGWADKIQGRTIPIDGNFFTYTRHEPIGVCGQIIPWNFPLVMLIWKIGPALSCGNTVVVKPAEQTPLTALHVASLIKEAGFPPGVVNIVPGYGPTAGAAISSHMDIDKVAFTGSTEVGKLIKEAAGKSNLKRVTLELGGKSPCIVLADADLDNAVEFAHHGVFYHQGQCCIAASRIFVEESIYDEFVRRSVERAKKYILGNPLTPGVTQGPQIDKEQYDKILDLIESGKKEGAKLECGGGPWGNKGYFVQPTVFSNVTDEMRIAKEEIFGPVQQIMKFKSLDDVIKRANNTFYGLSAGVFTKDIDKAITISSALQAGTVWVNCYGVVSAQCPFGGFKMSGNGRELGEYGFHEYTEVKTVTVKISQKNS
# HPGD inh: inhibitors of human 15-hydroxyprostaglandin dehydrogenase (HPGD). P15428. purified HPGD, NADH fluorescence kinetic, PGE2 substrate. Potency, µM, for the others: at the top dose activity change, negative = inhibition, most hits filed as inhibitors. 150,000 tested, 4.3% active
# Target sequence (P15428 whole entry, looked up): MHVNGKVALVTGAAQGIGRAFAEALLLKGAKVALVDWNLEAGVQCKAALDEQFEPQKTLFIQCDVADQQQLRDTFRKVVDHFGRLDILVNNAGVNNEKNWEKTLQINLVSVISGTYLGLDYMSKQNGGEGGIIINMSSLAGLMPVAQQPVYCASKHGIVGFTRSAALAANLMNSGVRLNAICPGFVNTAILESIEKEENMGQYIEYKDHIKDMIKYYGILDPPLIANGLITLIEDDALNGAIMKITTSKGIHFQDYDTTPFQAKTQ
#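 NADH formation kinetics: reaction with 30 uM PGE2 and 1 mM NAD+ (final), 20 nM enzyme, Tris-HCl pH 8 with Tween 20, after 15 min compound preincubation at room temperature. Fluorescence change, last versus first of five reads.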
# IMPase Li inh: cell-permeable IMPase inhibitors with lithium potentiation; CHO-M1 cells, IP1 TR-FRET (IP-One), carbachol + lithium; Potency, µM (highest dose often 59.4 µM), inactives show at the top dose activity, negative = IMPase inhibition, hits mostly inhibitors; 210,000 tested, 0.35% active; AID 1457; active means well fitted curve in the direction sought with a large enough effect; inconclusive means small, poorly fitted or top-dose-only effect, or another doubt; inactive means no such curve, though single readings can be large; an effect the other way counts as inactive or inconclusive;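 further: IP1 builds up when IMPase is blocked and the TR-FRET signal falls; plate controls were basal vehicle for no effect and high inhibitor control for full effect; nearly all actives have a fitted effect of over 50% in size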
#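 Readout is a homogeneous TR-FRET IP1 immunoassay (Ex 320, Em 665 and 620), where raised cytosolic IP1 lowers signal. Cells were CHO-M1 treated 30 min at 37C with test compounds plus a little lithium; AC50 values came from Hill-equation fitting.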
# * hit, by the source's call; ? = inconclusive; nt = no result given; ! = not confirmed by another sample; [ ] = dose if it differs, or a comment. Rows were chosen to be rich in hits. Some 9% of all compounds tested hit in one or more screens of this group. Unless noted, the call rests on the fitted dose curve; in most records, active means well fitted inhibition curve with a large enough effect (not every such curve was filed as active); inconclusive means small, poorly fitted or top-dose-only effect, or another doubt; inactive means no such curve, though single readings can be large or run the other way. Unless noted, on the % scale 0 is the no-effect control and ±100 the full control effect; potency means the concentration at half of the fitted maximal effect.
SMILES,LMNA splice mod,KinaseGlo FLuc,ALDH1A1 block,HPGD inh,IMPase Li inh
Nc1ncnc2c1ncn2[C@@H]1O[C@H](COP(=O)(O)OP(=O)(O)CP(=O)(O)O)[C@@H](O)[C@H]1O,nt,nt,?,nt,-23%
COc1cc(/C=C2\C(=O)NC(=O)N(c3ccc(C)cc3)C2=O)cc(OC)c1O,nt,nt,?,nt,6%
O=C1CN=C(c2ccccc2F)c2cc(Cl)ccc2N1,?,-2%,-2%,-16%,-6%
CCN1C(=O)C(=Cc2cc(C)n(C3CC3)c2C)C(=O)N(CC)C1=S,-8%,-3%,10µM*,-19%,-10%
N#Cc1c(/N=C/C2C(=O)NC(=S)NC2=O)sc2c1CCCC2,nt,-1%,22µM*,nt,-9%
C[C@@H](C(=O)O)c1ccc(-c2ccccc2)c(F)c1,?,-1%,0%,28µM*,6%
CCOC(=O)c1c(C)n(COCCO)c2ccc(O)cc12,-7%,-2%,2%,-20%,0%[38.3 µM]
CCN1C(=O)NC(=O)/C(=C\c2ccc(N3CCOCC3)cc2OC)C1=O,11%,-13%,?,?,-11%[38.3 µM]
NCCCC[C@H](NC(=O)[C@H](Cc1ccccc1)NC(=O)[C@H](CCCN=C(N)N)NC(=O)[C@@H](N)Cc1ccc(O)cc1)C(N)=O,nt,nt,-3%,nt,-3%
CC1=NN(c2ccccc2)C(=O)/C1=C/c1c(O)[nH]c(=S)[nH]c1=O,1%,0%,?,20µM*,-4%[38.3 µM]
COC(=O)[C@@H]1[C@@H]2C[C@H]3c4[nH]c5cc(OC)ccc5c4CCN3C[C@@H]2C[C@H](OC(=O)/C=C\c2cc(OC)c(OC)c(OC)c2)[C@H]1OC,?,1%[17.1 µM],?,?,6%
Clc1cccc(C(Cl)(Cl)Cl)n1,nt,nt,1%,-2%,9%
O=C(CCN1CC2CCC(CC2)C1)c1cccs1,nt,-1%[7.66 µM],0.071µM*,1%,-5%
COc1ccc(C(=O)O[C@H]2CC[C@@]3(C)[C@H]4CC[C@H]5[C@]3(C[C@]3(O)[C@H]6CN7C[C@H](C)CC[C@H]7[C@](C)(O)[C@]6(O)[C@H](O)C[C@]53O)O[C@]24O)cc1OC,nt,-4%[7.66 µM],9%[13.5 µM],-3%,1%
Nc1c(Br)cc([N+](=O)[O-])cc1[N+](=O)[O-],nt,nt,25µM*,-2%,12%
Cc1cccc(N2C(=O)NC(=O)/C(=C\c3ccc4c(c3)CCCN4Cc3ccccc3)C2=O)c1,-6%,-2%,0.18µM*,7.1µM*,1%
CC1=NN(c2ccccc2)C(=O)/C1=C/c1c(O)[nH]c(=O)[nH]c1=O,nt,0%,?,nt,9%
CCCN(CC#CCOc1ccc(OC)cc1)CCC,10%,-2%,20µM*,-10%,8%[38.3 µM]
Cc1cc(/C=C2\C(=O)NC(=O)N(c3ccc(Cl)cc3)C2=O)c(C)n1C,nt,3%,-7%,nt,-7%
Cc1cc(OC(=O)CCCNC(=O)OC(C)(C)C)c2c3c(c(=O)oc2c1)CCC3,14%,7%,?,-12%,16%[38.3 µM]
CCCCCCCCCc1ccc(O)cc1,?,-3%,100µM*,-5%,4%
CCn1c(=O)oc2cc(NC(=O)CCl)ccc21,?,4%,1.6µM*,nt,-1%
CN1[C@@H](CC(=O)c2ccccc2)CCC[C@@H]1C[C@@H](O)c1ccccc1,-11%,2%[17.1 µM],-4%[20.9 µM],-4%,0%
O=Cc1c(C(=O)O)n(Cc2ccc(Cl)cc2)c2ccccc12,?,5%,13µM*,-17%,1%
CCN(CC)C(=O)c1ccc(NC(=O)CCCSc2ccccc2)cc1,nt,-2%,-6%,nt,2%
SMILES,LMNA splice mod,KinaseGlo FLuc,ALDH1A1 block,HPGD inh,IMPase Li inh
CCN1C[C@]2(COC)CC[C@H](OC)[C@@]34C5C[C@@H]6[C@@H](OC)C[C@@]7(OCO[C@@]7([C@@H](O)C23)[C@@H]14)C5[C@H]6OC (stereo partly specified),nt,nt,1%,nt,-22%
N[C@H]1C[C@H]1c1ccccc1,?,3%[17.1 µM],1%[20.9 µM],-6%,-4%
CCOC(=O)CN1C(=O)C2(C(C#N)=C(N)Oc3ccccc32)C(C(=O)OC)=C1C (stereo unspecified),4%,12%,7.9µM*,-3%,-10%[38.3 µM]
S=P(C1CCCCC1)(C1CCCCC1)[C@H](c1cccnc1)N1CCCC1,nt,-3%[7.66 µM],-16%[13.5 µM],2%,5%
N#CC1(c2ccccc2)CCN(C2CC(=O)N(c3ccc4c(c3)OCO4)C2=O)CC1 (stereo unspecified),nt,0%,8.9µM*,nt,1%
COc1cc(/C=C2\C(=O)NC(=O)N(CCc3ccc(F)cc3)C2=O)ccc1O,0%,1%,13µM*,13µM*,5%
N#CC(C#N)=NNc1ccc(OC(F)(F)F)cc1,nt,3%,2.8µM*,-27%,-2%
CC(C)c1cc2c(c(O)c1O)[C@@]1(C(=O)O)CCCC(C)(C)[C@@H]1CC2,nt,1%[39.9 µM],14µM*,16µM*,24%
Nc1ccccc1-c1ccccc1,nt,nt,?,-12%,-4%
CCCCCc1nc2ccccc2c(=O)n1-c1ccccc1[N+](=O)[O-],?,0%,?,-10%,11%
CN1CCN(S(=O)(=O)c2cnc(Cl)c(Br)c2)CC1,?,4%,2.5µM*,-2%,5%
Cc1cc(SCc2sc(-c3ccc(C(F)(F)F)c(F)c3)nc2C)ccc1OCC(=O)O,nt,-4%,?,10µM*,7%
O=c1c(O)c(-c2ccc(O)c(O)c2)oc2cc(O)cc(O)c12,?,0%,13µM*!,20µM*!,30%
C=CCN1C[C@H](C)N([C@H](c2ccc(C(=O)N(CC)CC)cc2)c2cccc(O)c2)C[C@H]1C,nt,1%,4%,11µM*,14%
CN(C)c1ccc(C=C2C(=O)NC(=O)NC2=O)cc1[N+](=O)[O-],-19%[46 µM],-2%,?,nt,-8%
CC(C)[C@]1(O)[C@@H](OC(=O)c2ccc[nH]2)[C@]2(O)[C@@]3(C)C[C@@]4(O)O[C@@]5([C@H](O)[C@@H](C)CC[C@]35O)[C@]2(O)[C@]41C,nt,-1%[7.66 µM],3%[13.5 µM],-7%,4%
CCC(C)N1C(=O)/C(=C/c2ccc3c(c2)CCN3CCCCl)C(=O)NC1=S (stereo unspecified),?,-25%,0.22µM*,25µM*,11%
O=C(O)C(Cl)Br (stereo unspecified),nt,nt,?,-9%,12%
[O-]/[N+](=C/c1cccnc1)c1ccc(Br)cc1,-6%,0%,1.8µM*,-18%,-4%[38.3 µM]
O=C(O)C(O)(c1ccc(-c2ccccc2)cc1)c1ccc(-c2ccccc2)cc1,nt,-4%[7.66 µM],-2%[13.5 µM],-14%,-3%
N[C@@H](Cc1c[nH]c2cc([N+](=O)[O-])ccc12)C(=O)O,nt,-6%[7.66 µM],4%[13.5 µM],-8%,-3%
c1cncc([C@H]2CCCCN2)c1,nt,1%,5%,0%,14%
Nc1ncc([N+](=O)[O-])s1,nt,nt,25µM*,?,19%
CN(C)/C=c1\sc2c(C#N)cc(C(=O)c3ccc(Br)cc3)n2c1=O,4%,0%,2µM*,-12%,18%[38.3 µM]
